# In all, about 87,000 compounds went through this assay and about 540 (0.62%) were called active. How the calls were made is not given here. The list comes from a sample in which actives are over-represented; it also holds similar structures and randomly drawn compounds. Results with a measured potency or affinity are listed apart.
# Experiment: MT1-MMP gene expression reporter suppression – cell-based, luciferase reporter, luminescence (AID 618);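 further: actives suppress MT1-MMP promoter-driven transcription so potencies describe inhibitors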
# Details: MT1-MMP promoter luciferase reporter cells
row,SMILES,outcome
1,CCOC(=O)Cc1csc(SCC(=O)Nc2sc3c(c2C(N)=O)CCC3)n1,inactive
2,CCN(C(=O)Cc1ccc(Br)cc1)C1CCCCC1,inactive
3,CCSC1=C(C#N)C(c2ccc(C)s2)CC(=O)N1 (centres undefined),inactive
4,CCCNCC(O)COc1ccccc1C(=O)CCc1ccccc1 (centres undefined),active
5,O=C(NNC(=O)c1ccccc1Br)c1ccc(SCC2CCCO2)c([N+](=O)[O-])c1 (centres undefined),inactive
6,Cc1ccc2c(c1)-c1ccccc1S(=O)(=O)N2,inactive
7,CCCN1Cc2cccc(C(=O)NCc3ccc4c(c3)OCO4)c2C1=O,inactive
8,COc1ccc(CNc2ccccc2SC)cc1OC,inactive
9,Cc1ccc(C(=O)NCCCNCCCNC(=O)c2ccc(C)nc2)cn1,inactive
10,C=CCn1c(=O)c2ccccc2n2c(SCc3csc(-c4ccccc4)n3)nnc12,inactive
11,Cc1ccc2c(c1)C(N1CCCC1=O)CC(c1ccco1)N2 (centres undefined),active
12,CC(C)c1ccc2oc(-c3cc(N)ccc3O)nc2c1,inactive
13,Cc1cc(N2CC34C=CC(O3)C(C(=O)O)C4C2=O)no1 (centres undefined),inactive
14,O=C(Nc1cccnc1)c1noc2c1CCCCC2,inactive
15,CCOc1ccccc1NC(=O)Cn1nnc(C(=O)NCc2ccco2)c1N,inactive
16,Brc1ccc(-c2nc(N/N=C/c3cccnc3)c3ccccc3n2)cc1,inactive
17,CCOc1ccccc1OCC(=O)OCC(=O)Nc1ncc(Cl)cc1Cl,inactive
18,CC(=O)c1ccc(NC(=O)C(C)Sc2nnnn2C)cc1 (centres undefined),inactive
19,N#Cc1c(/N=C/c2ccc(Br)s2)sc2c1CCC2,inactive
20,CCOc1cc(N2CCOCC2)c(OCC)cc1NS(=O)(=O)c1ccc(Cl)s1,active
21,Nc1cccc2cnccc12,inactive
22,CC1=CC(C)(C)N(S(=O)(=O)c2ccc(F)cc2)c2ccccc21,inactive
23,Cc1c(C(=O)OCC(C)C)[nH]c2c1C(=O)CC(c1cccs1)C2 (centres undefined),inactive
24,CCN1CC=C2C(C#N)=C(N)C(C#N)(C#N)[C@H](c3ccoc3)[C@H]2C1,inactive
25,CC1C=CC(C)C(C(=O)O)C1C(=O)O (centres undefined),inactive

row,SMILES,outcome
1,O=C(Cn1cnc2ccccc2c1=O)N1CCOCC1,inactive
2,COc1ccc(OCCSc2nnc3sc4ccccc4n23)cc1,inactive
3,Cc1ccc(N(C(C)C(=O)N2CCC(C)CC2)S(C)(=O)=O)cc1C (centres undefined),inactive
4,CC(=O)Nc1sc2c(c1C(N)=O)CCC2,inactive
5,O=C(Oc1ccc2ccccc2c1)c1ccccc1,inactive
6,S=C(Nc1ccccn1)c1ccccn1,inactive
7,O=C(CCc1ccccc1)c1ccc2c(c1)OCCCO2,inactive
8,COc1ccc(S(=O)(=O)N2C3CCC2CC(NC(=O)NC2CCCCC2)C3)cc1 (centres undefined),inactive
9,CCc1nnc(NC(=O)CSc2nccn2-c2cccc(C)c2C)s1,inactive
10,Cc1cc(=O)oc2cc(OCC(=O)Nc3nnc(C(C)C)s3)ccc12,inactive
11,Cc1cc(NC(=O)c2ccc3c(c2)OCCO3)no1,active
12,O=C(OCn1ncc(Br)c(Br)c1=O)c1ccc(F)cc1,active
13,CC(=O)c1c(C)[nH]c(C(=O)Nc2cc(C)cc(C)c2)c1C,inactive
14,CC1=C(C#N)C(c2cccnc2)C2=C(CC(c3ccc(Cl)cc3)CC2=O)N1 (centres undefined),inactive
15,Nc1ccc2nn(-c3cccc4ccccc34)nc2c1,inactive
16,O=C(O)CSCC(=O)Nc1ccccc1,inactive
17,COc1ccccc1N1CCN(C(=O)C2c3ccccc3Oc3ccccc32)CC1,active
18,CCCC(=O)Nc1ccc(Cl)c(NC(=O)c2cccnc2)c1,inactive
19,COc1ccc(Cl)cc1NS(=O)(=O)c1ccc(OC)c(OC)c1,inactive
20,CCN(CC)C(=O)C1CCCN(Cc2cccc(F)c2)C1 (centres undefined),inactive
21,COc1ccc(C(=O)Nn2c(SCC(=O)c3ccccc3)nc3ccccc3c2=O)cc1,inactive
22,CCC(=O)c1ccc(OCCSc2ncccn2)cc1,inactive
23,COc1cccc2cc(C(C)=O)c(=O)oc12,inactive
24,CC(=O)c1c(C(C)=O)c(C)n(-c2nc(-c3ccc(Br)cc3)c(C)s2)c1C,inactive
25,Cc1nc2c(ccc3nc(NC(=O)c4ccc(S(=O)(=O)N(C)C)cc4)sc32)s1,inactive

row,SMILES,outcome
1,Cc1cc(C)n(-c2nnc(C)n2/N=C/c2cc(Br)ccc2OCc2ccccc2)n1,inactive
2,O=C(NCCCO)C12CC3CC(CC(C3)C1)C2,inactive
3,COc1cccc(C=Nc2ccc3c(c2)OCCO3)c1O,inactive
4,CCOc1ccc2nc(NC(=O)c3cnc(C)cn3)sc2c1,inactive
5,Cc1c(C(=O)N2CCN(S(C)(=O)=O)CC2)oc2ccccc12,inactive
6,CN1CCC(C2(O)c3ccccc3CSc3sccc32)CC1 (centres undefined),inactive
7,Oc1ccccc1-c1cc(-c2cccc(F)c2)n[nH]1,inactive
8,CCCc1[nH]n(-c2nc3ccccc3s2)c(=O)c1C=NCC(C)C,inactive
9,CCCCCCCNC1=CC(=O)CC(c2ccco2)C1 (centres undefined),inactive
10,Cc1ccc(CC2CC(=O)N(c3cc(C)on3)C2=O)cc1 (centres undefined),inactive
11,O=C(CCCC(=O)N(CC(=O)NC1CCCC1)Cc1ccccc1)Nc1ccccn1,inactive
12,O=C(c1ccc2snnc2c1)N1CCOCC1,inactive
13,CCCCS(=O)(=O)/C=C\C=C/S(=O)(=O)CCCC,active
14,O=C(NCc1ccc2c(c1)OCO2)C1(S(=O)(=O)c2ccccc2)CC1,inactive
15,O=C(O)c1n[nH]c2c1CCCCC2,inactive
16,CC1NC(=O)NC1CCCCC(=O)O (centres undefined),inactive
17,COc1ccccc1NC(=O)CC1C(=O)NCCN1C(=O)Nc1ccc(Cl)c(Cl)c1 (centres undefined),inactive
18,CCN(Cc1ccccc1)S(=O)(=O)c1nc2nc(C)c(C)c(C)n2n1,inactive
19,CN(CC(=O)N1CC(=O)N(CCc2ccccc2)C(=O)C1)S(=O)(=O)c1cccc2nsnc12,inactive
20,CC(C)(C)C(=O)NC1CCN(S(C)(=O)=O)CC1,inactive
21,Cc1ccc(-n2nc(-c3ccc(N)cc3)cc2N)cc1,inactive
22,N#Cc1c(/N=C/c2cccs2)sc2c1CCCCC2,active
23,Cc1ncc(S(=O)(=O)c2ccccc2)c(-c2ccc(Cl)cc2Cl)n1,inactive
24,CC(C)(C)C1CCc2c(sc(NC(=O)CSc3ncn[nH]3)c2C#N)C1 (centres undefined),inactive

# — PubChem BioAssay AID618 (Sanford-Burnham Center for Chemical Genomics, 2007)
